In PubChem BioAssay:
Records with an inconclusive call do not appear. Active and inactive are the calls of the source.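 Rule for the calls, unless noted: active = efflux inhibition above 0.42, the validation set average plus 4 SD; inconclusive = no clear call, values can overlap the other calls; inactive = the rest.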

Experiments:
[1] = yeast TOR pathway RPL19A-GFP modulators, primary screen, cell-based, S. cerevisiae, multiplex flow cytometry (AID 1862; in the data active = percent of DMSO control GFP below about 86%;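 note: lower values mimic rapamycin by blocking the RPL19A rise seen in DMSO cells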); conditions: S. cerevisiae RPL19A-GFP strain, flow cytometry fluorescence, 3 h; at 10 µM; stronger effect = lower value
[2] = modulators of MEP2-GFP levels in yeast, primary screen, S. cerevisiae, multiplex flow cytometry (AID 1867;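 active = GFP response, as percent of the DMSO control, above the screen-wide mean plus 3 SD, about 139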;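 note: median GFP channel fluorescence of barcode-gated MEP2-GFP cells measured by flow cytometry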); conditions: S. cerevisiae MEP2-GFP strain, 3 h, at 10 µM, stronger effect = higher value, 100% means same as DMSO wells
[3] = modulators of CIT2-GFP expression in yeast, primary screen, S. cerevisiae, GFP fusion, multiplex flow cytometry (AID 1870;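 active = percent response above a set limit, the screen-wide mean plus 3 SD, cut at about 130% in these data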;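 note: barcoded CIT2-GFP strain pooled with four other GFP strains with rapamycin as positive control; median GFP fluorescence per well over plate mean of DMSO wells so 100% = DMSO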); conditions: 3 h, at 10 µM, stronger effect = higher value
[4] = modulators of LAP4-GFP expression in yeast, primary screen, S. cerevisiae, multiplex flow cytometry (AID 1873;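 active = GFP signal, as percent of the solvent control, above the screen mean plus 3 SD, about 149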); conditions: 3 h, at 10 µM, stronger effect = higher value
[5] = modulators of AGP1-GFP expression in yeast TOR pathway, primary screen, cell-based, multiplex flow cytometry, S. cerevisiae (AID 1887;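 active = GFP signal above the screen-wide mean plus 3 SD, that is over about 124.5% of the solvent control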;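 note: AGP1-GFP fusion strain of S. cerevisiae within a five-strain barcoded multiplex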); conditions: 3 h, at 10 µM, stronger effect = higher value
[6] = inhibitors of CD8+ T cell-vesicle binding, pilot screen, LFA-1/ICAM-1 modulator project, MLPCN validation set, flow cytometry (AID 2523;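 active = response below a set limit, under 55% cells CD8-positive and vesicle-bound, and CD8 cells' 90th-percentile brightness under 279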;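 for vesicle binding response: mean PE anti-B7-1 fluorescence of CD8+ cells relative to row control; 100% = QL9-loaded vesicles with DMSO vehicle in the same plate row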); conditions: 2C mouse CD8+ T cells, at 7 µM, stronger effect = lower value; double positive events: measured here: CD8+/vesicle+ event percentage
[7] = molecular target: Integrin beta-1 (Homo sapiens) + Integrin alpha-4 (Homo sapiens) (UniProt P13612+P05556); test: inhibition of HUTS-21 binding to VLA-4, pilot screen, VLA-4 allosteric modulator project, U937 cells, HUTS-21 mAb, flow cytometry, validation set (AID 2674;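 active = inhibition above 50%, about 3 SD of the validation set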;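 note: antibody binding induced by the VLA-4 ligand LDV present at three times its Kd; 0% = LDV ligand with antibody and no compound and 100% = antibody without LDV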); conditions: HUTS-21 LIBS mAb binding, at 6.7 µM, stronger effect = higher value, binding induced by LDV ligand
Integrin beta-1 (Homo sapiens) + Integrin alpha-4 (Homo sapiens), sequence (P05556 whole entry, looked up): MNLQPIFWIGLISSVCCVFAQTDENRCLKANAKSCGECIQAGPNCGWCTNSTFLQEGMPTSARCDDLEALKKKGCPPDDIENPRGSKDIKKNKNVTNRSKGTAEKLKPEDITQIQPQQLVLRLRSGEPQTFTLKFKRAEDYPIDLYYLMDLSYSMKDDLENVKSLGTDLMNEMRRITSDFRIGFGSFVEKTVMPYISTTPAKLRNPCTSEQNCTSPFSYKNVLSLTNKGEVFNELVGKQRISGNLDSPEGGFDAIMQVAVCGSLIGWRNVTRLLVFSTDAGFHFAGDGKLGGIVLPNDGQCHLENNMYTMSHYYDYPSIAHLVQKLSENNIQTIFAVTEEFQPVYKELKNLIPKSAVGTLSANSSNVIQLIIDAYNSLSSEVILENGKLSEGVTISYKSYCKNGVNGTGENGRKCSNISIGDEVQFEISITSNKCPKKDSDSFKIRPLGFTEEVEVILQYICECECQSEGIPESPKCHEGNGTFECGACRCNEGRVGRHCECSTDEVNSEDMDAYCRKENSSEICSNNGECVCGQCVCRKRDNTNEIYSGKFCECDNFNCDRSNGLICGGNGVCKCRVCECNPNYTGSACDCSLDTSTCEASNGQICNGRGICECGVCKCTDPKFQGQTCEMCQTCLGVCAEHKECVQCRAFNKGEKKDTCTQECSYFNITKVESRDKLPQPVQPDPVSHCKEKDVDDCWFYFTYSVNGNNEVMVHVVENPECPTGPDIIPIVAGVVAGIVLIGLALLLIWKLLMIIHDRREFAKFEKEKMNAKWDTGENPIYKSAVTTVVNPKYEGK
Integrin beta-1 (Homo sapiens) + Integrin alpha-4 (Homo sapiens), sequence (P13612 whole entry, looked up): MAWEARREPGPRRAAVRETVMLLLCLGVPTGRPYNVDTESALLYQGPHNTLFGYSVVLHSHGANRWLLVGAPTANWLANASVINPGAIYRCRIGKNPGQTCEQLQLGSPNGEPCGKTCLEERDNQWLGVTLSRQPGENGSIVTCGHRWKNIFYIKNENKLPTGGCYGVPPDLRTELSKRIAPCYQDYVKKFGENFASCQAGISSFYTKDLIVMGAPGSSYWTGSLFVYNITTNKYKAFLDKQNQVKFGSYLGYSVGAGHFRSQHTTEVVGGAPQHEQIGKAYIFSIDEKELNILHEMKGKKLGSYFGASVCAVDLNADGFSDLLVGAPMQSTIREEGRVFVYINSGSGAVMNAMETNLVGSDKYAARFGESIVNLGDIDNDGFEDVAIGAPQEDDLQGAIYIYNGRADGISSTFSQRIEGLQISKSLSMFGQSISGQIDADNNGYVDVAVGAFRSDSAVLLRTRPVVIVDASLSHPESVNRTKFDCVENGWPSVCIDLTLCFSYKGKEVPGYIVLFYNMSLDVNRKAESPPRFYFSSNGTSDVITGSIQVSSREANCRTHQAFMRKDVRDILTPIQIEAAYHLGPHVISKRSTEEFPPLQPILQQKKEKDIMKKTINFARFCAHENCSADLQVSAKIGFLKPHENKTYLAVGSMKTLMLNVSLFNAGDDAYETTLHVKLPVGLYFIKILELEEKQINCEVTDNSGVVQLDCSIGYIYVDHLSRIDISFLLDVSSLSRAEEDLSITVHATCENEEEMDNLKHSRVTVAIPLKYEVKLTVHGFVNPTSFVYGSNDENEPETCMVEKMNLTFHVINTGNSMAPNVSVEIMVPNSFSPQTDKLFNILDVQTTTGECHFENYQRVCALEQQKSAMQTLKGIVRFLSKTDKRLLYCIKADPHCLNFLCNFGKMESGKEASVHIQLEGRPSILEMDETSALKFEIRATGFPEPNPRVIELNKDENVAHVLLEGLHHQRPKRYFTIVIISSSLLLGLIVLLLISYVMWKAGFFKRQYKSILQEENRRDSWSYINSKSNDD

[8] = superoxide lowering in aged yeast cells, pilot screen, validation compound set (AID 2706;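 active = superoxide response below 65% of plate, a cut near 3 SD across the whole screen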;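 note: yeast exposed to compound for one week at 30 degrees C before staining; 100% = mean of all compound wells on the same plate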); conditions: S. cerevisiae aging, superoxide DHE fluorescence; at 10 µM; stronger effect = lower value
[9] = molecular target: Beta-adrenergic receptor kinase 1 (Homo sapiens) (UniProt P25098); test: GRK2 binders displacing RNA aptamer, biochemical, validation, human GRK2, bead flow cytometry (AID 488806;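 active = aptamer binding inhibition above 30%, about 3 SD of noise from non-fluorescent compounds; inactive = inhibition at or below 30%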); conditions: bead-bound GRK2, FAM-aptamer displacement, at 10 µM, stronger effect = higher value
Beta-adrenergic receptor kinase 1 (Homo sapiens), sequence (P25098 whole entry, looked up): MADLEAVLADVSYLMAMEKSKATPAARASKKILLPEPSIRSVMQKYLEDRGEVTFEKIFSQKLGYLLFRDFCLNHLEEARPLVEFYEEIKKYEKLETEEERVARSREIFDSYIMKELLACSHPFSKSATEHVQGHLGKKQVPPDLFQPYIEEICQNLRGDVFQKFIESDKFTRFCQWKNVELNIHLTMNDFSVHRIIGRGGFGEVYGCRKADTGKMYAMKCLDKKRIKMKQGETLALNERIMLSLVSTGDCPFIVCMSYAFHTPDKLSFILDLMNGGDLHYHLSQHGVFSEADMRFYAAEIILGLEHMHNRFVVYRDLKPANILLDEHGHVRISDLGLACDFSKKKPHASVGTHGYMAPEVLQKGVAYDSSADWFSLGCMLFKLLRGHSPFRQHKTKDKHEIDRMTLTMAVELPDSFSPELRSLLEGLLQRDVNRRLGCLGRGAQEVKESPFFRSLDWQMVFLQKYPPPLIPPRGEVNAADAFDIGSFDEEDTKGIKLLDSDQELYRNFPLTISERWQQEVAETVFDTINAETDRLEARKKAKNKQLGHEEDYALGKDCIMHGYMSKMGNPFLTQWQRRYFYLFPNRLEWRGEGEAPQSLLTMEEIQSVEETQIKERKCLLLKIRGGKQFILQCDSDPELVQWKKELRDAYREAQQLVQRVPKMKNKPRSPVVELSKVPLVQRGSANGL

[10] = molecular target: Beta-2 adrenergic receptor (Homo sapiens) (UniProt P07550); test: beta2AR agonists driving receptor internalization, pilot screen, cell-based, FAP fluorogen, flow cytometry, validation set (AID 504459;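 active = percent response above 42, roughly 3 SD of non-fluorescent test compounds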;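 note: agonist-driven loss of surface beta2AR via internalization measured by FAP dye flow cytometry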); conditions: Am2.2-beta2AR cells, FAP surface receptor flow cytometry; at 10 µM; stronger effect = higher value
Beta-2 adrenergic receptor (Homo sapiens), sequence (P07550 whole entry, looked up): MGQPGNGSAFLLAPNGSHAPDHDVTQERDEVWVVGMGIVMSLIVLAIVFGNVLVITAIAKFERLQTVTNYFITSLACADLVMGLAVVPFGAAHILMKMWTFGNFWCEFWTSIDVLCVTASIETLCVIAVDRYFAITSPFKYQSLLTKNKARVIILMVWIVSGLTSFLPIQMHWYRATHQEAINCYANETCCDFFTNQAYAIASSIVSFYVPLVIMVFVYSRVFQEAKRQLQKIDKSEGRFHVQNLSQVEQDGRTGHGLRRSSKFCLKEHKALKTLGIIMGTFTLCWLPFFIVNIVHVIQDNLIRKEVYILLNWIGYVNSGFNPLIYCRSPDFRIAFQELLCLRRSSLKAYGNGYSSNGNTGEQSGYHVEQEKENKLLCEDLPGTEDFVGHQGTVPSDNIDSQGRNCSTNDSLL

[11] = molecular target: AP-2 complex subunit beta (Homo sapiens) (UniProt P63010); test: inhibitors of arrestin peptide binding to AP2, pilot screen, biochemical, validation set, GST-AP2 beads, flow cytometry (AID 504541;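 active = inhibition above 54%, about 3 SD of non-fluorescent compounds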;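 note: AP2 carries R879A mutation and is captured from E. coli lysate; bead-bound FITC arrestin peptide fluorescence measuring arrestin peptide binding to AP2; 0% = DMSO wells and 100% = excess unlabeled arrestin peptide control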); conditions: FITC arrestin peptide, at 10 µM, stronger effect = higher value, AP2 beta2 appendage fragment, R879A mutant
AP-2 complex subunit beta (Homo sapiens), sequence (P63010 whole entry, looked up, the tested form may be a part, one chain of several): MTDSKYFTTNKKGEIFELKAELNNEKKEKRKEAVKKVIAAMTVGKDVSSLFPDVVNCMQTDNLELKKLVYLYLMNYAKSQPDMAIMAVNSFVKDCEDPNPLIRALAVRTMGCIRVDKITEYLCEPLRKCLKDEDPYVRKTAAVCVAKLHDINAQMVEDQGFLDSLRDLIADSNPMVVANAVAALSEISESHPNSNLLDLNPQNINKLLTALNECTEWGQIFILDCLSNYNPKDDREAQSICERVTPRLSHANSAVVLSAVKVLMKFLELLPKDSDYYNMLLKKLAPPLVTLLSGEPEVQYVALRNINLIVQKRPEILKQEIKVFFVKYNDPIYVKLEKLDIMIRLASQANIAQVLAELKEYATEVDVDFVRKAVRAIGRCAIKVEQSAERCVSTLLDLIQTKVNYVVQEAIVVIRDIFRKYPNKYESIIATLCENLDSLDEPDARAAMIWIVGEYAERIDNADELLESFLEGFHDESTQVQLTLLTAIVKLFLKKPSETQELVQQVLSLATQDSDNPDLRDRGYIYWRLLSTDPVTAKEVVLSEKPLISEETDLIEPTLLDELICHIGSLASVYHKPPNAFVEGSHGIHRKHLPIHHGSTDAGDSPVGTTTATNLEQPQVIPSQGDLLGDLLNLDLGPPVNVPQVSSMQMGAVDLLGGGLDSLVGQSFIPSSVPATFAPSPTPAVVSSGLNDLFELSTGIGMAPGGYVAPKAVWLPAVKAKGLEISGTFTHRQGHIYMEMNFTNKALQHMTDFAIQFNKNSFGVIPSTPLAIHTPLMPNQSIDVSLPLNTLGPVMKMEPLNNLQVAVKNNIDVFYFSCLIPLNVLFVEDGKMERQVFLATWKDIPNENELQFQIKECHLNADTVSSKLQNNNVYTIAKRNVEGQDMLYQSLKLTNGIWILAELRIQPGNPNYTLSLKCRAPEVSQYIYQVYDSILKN

[12] = yeast V-ATPase proton transport modulators, S. cerevisiae, pHLuorin, HTS validation (AID 504600; in the data active = response above about 15%;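 note: plate controls were DMSO for no effect and reference compound for full effect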); conditions: S. cerevisiae pHLuorin cytosolic pH, at 10 µM, stronger effect = higher value
[13] = system: anti-desmoglein-3 scFv antibody binding to human DSG3; test: inhibitors of anti-DSG3 scFv binding to DSG3, pilot screen, biochemical, validation compound set, bead-based, flow cytometry (AID 588368;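 active = binding below the plate cutoff, the plate median minus 3 SD, with a reading above zero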;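 note: signal is the median channel fluorescence of bead-bound GFP antibody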); conditions: Protein G beads, DSG3-Fc, scFv-GFP binding, at 10 µM, stronger effect = lower value
[14] = inhibitors of fungal efflux pumps CDR1, CDR2, MDR1, pilot screen, validation compound set, multiplex, phenotypic (AID 588506);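 note: Nile Red retained in cells so higher fluorescence means more efflux inhibition; 0 = negative control wells and 1 = enniatin B 25 µM full block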; conditions: S. cerevisiae pump-expressing triplex, Nile Red efflux flow cytometry; at 10 µM; stronger effect = higher value; the pumps come from Candida albicans
[15] = molecular target: ATP-binding cassette sub-family B member 6 (Homo sapiens) (UniProt Q9NP58); test: ABCB6 transporter inhibitors, pilot screen, K562-ABCB6 cells, flow cytometry, validation set (AID 588550;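 active = inhibition above the screen-wide mean plus 3 SD, about 51%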;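 note: 0% = DMSO wells and 100% = benzethonium chloride 70 µM positive control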); conditions: K562-ABCB6 porphyrin accumulation, 1 h, at 10 µM, stronger effect = higher value
ATP-binding cassette sub-family B member 6 (Homo sapiens), sequence (Q9NP58 whole entry, looked up): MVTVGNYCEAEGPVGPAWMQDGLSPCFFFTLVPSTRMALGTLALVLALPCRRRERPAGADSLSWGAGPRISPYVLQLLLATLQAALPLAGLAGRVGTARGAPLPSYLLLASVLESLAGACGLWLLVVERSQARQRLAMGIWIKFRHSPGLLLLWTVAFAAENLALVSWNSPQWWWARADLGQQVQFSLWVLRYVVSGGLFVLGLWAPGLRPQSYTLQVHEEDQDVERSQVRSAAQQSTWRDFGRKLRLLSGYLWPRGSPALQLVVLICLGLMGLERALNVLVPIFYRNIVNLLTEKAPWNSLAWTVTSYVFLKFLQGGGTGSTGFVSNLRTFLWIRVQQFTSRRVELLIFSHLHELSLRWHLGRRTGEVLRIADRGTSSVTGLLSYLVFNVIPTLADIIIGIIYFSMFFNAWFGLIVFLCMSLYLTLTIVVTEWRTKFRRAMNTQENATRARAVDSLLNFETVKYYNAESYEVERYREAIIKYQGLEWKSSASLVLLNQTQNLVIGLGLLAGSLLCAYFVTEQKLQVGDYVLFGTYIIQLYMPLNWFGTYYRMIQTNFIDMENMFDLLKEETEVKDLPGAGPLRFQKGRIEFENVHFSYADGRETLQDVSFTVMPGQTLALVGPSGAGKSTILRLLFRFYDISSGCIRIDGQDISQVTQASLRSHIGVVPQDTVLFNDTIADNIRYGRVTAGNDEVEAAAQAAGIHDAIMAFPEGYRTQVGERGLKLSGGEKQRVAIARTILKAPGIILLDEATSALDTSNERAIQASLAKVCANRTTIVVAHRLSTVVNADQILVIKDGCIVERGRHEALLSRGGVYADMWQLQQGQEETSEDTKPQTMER

[16] = promoters of myeloid differentiation in arrested cells, primary screen, cell-based, GFP/MAC1 double positive, flow cytometry, validation set (AID 588685;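 active = differentiation response of at least 50%, scaled between solvent and reference control, from cells with both markers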;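 note: compound exposure lasts four days before antibody staining and flow analysis; 0% = DMSO wells and 100% = 5 µM fulvestrant positive control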); conditions: ER-HoxA9 marrow cells, stronger effect = higher value, normalized: vehicle 0, fulvestrant 100

Compound | percent of DMSO control GFP [1] | GFP response vs DMSO [2] | percent response of DMSO control [3] | GFP response vs DMSO [4] | GFP response, % of DMSO [5] | double positive events [6] [%] | vesicle binding response [6] | inhibition [7] | superoxide response (% of plate) [8] | aptamer binding inhibition [9] | response [10] | inhibition [11] | response [12] | binding (% of control) [13] | efflux inhibition (fraction of control) [14] | inhibition [15] | differentiation response [16]
O=C(COc1ccccc1)Nc1ccc2c(c1)C(=O)N(CC1CCCO1)C2=O (stereo not drawn) | 100% (inactive) | 102% (inactive) | 102% (inactive) | 113% (inactive) | 106% (inactive) | 61.5 | 179% (inactive) | 13.7% (inactive) | 110% (inactive) | 3% (inactive) | 3.99% (inactive) | 4.36% (inactive) | -0.92% (inactive) | 100% (inactive) | 0.47 (active) | -12% (inactive) | -8.96% (inactive)
CCC(C(=O)OCCN(CC)CC)c1ccccc1 (stereo not drawn) | 101% (inactive) | 101% (inactive) | 98.2% (inactive) | 85.9% (inactive) | 99.1% (inactive) | 57.2 | 33.7% (inactive) | 2.55% (inactive) | 97.2% (inactive) | 5% (inactive) | 8.98% (inactive) | 19.7% (inactive) | -2.47% (inactive) | 98.8% (inactive) | 0.26 (inactive) | 6% (inactive) | 14.9% (inactive)
C[N+](C)(C)CCCCCCCCCC[N+](C)(C)C | 94.4% (inactive) | 129% (inactive) | 103% (inactive) | 77% (inactive) | 87% (inactive) | 70 | 208% (inactive) | 3.55% (inactive) | 100% (inactive) | 5% (inactive) | -10.3% (inactive) | -6.99% (inactive) | 0.2% (inactive) | 101% (inactive) | -0.56 (inactive) | 12% (inactive) | 1.64% (inactive)
Cc1ccc2ncnc(NCCCCCC(=O)O)c2c1 | 105% (inactive) | 103% (inactive) | 105% (inactive) | 106% (inactive) | 108% (inactive) | 64.6 | 130% (inactive) | 8.29% (inactive) | 114% (inactive) | -1% (inactive) | 0.4% (inactive) | 13.1% (inactive) | 5.01% (inactive) | 101% (inactive) | 0.135 (inactive) | 4% (inactive) | -14.8% (inactive)
CCC[C@@H]1C[C@@H](C(=O)N[C@H]([C@@H](C)O)[C@H]2O[C@H](SC)[C@H](O)[C@@H](O)C2O)N(C)C1 (stereo partly drawn) | 92.8% (inactive) | 120% (inactive) | 97.9% (inactive) | 80.9% (inactive) | 90.1% (inactive) | 66.2 | 177% (inactive) | 3.55% (inactive) | 99.1% (inactive) | 5% (inactive) | -3.92% (inactive) | -1.72% (inactive) | 3.43% (inactive) | 106% (inactive) | -0.17 (inactive) | 10% (inactive) | -4.09% (inactive)
COc1ccc(C2CC(c3c(O)cc(C)oc3=O)=NCCS2)c(OC)c1 (stereo not drawn) | 102% (inactive) | 108% (inactive) | 111% (inactive) | 86.8% (inactive) | 96.4% (inactive) | 64.5 | 818% (inactive) | 36.9% (inactive) | 92% (inactive) | 1% (inactive) | 19.6% (inactive) | 1.7% (inactive) | 0.66% (inactive) | 108% (inactive) | 0.14 (inactive) | -46% (inactive) | -4.64% (inactive)
COc1ccccc1/C=C/C(=O)OCCN1CCOCC1 | 99.8% (inactive) | 119% (inactive) | 114% (inactive) | 79.8% (inactive) | 103% (inactive) | 56.7 | 229% (inactive) | -8.09% (inactive) | 126% (inactive) | -4% (inactive) | -13.3% (inactive) | 0.96% (inactive) | -0.97% (inactive) | 106% (inactive) | 0.27 (inactive) | -9% (inactive) | -4.91% (inactive)
CC[C@H](C)C(=O)O[C@H]1C[C@@H](C)C=C2C=C[C@H](C)[C@H](CC[C@@H]3C[C@@H](O)CC(=O)O3)[C@H]21 | 107% (inactive) | 108% (inactive) | 103% (inactive) | 97% (inactive) | 95.8% (inactive) | 64.6 | 126% (inactive) | -5.11% (inactive) | 93.1% (inactive) | 2% (inactive) | 1.87% (inactive) | 49.7% (inactive) | -9.69% (inactive) | 109% (inactive) | 0.28 (inactive) | 0% (inactive) | -11.9% (inactive)
C=CCC1(O)C(=O)N2C(=C1C(=O)N1CCOCC1)c1ccccc1CC2(C)C (stereo not drawn) | 99.4% (inactive) | 108% (inactive) | 101% (inactive) | 95.3% (inactive) | 99.9% (inactive) | 55.4 | 38.1% (inactive) | -2.53% (inactive) | 111% (inactive) | 1% (inactive) | -4.96% (inactive) | 23.5% (inactive) | -6.09% (inactive) | 95.5% (inactive) | 0.24 (inactive) | -7% (inactive) | 0.24% (inactive)
